# Screening results: PubChem, National Center for Advancing Translational Sciences (NCATS)
# Hits are enriched below; roughly 18% of the tested compounds scored in any of these assays.
# IL-1B inflam inh: inhibitors of inflammasome signaling (IL-1 beta secretion); THP-1 LPS/ATP IL-1B secretion, AlphaLISA, 16 h; active compounds read low; activity change, % at 57.5 µM; 360,000 tested, 4.7% active; AID 743279; in the data active = activity change below about -50%; inconclusive = mostly about -30% to -49%
#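 Secreted IL-1B measured by AlphaLISA bead assay after 16 h compound exposure of THP-1 cells; compounds (final up to 57.5 uM) added 1 h before LPS (250 ng/mL) and ATP (1.25 mM) stimulation; lower signal means less secretion.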
# Six1-Eya2 inh: blocks human Six1 binding to Eya2 | Q15475+O00167 | AlphaScreen GST-Six1/His-Eya2 binding, biochemical; active compounds read low | activity change, % (test concentration not listed) | 360,000 tested, 0.56% active; in the data active = activity change below about -65%; inconclusive = mostly about -30% to -63%
#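 GST-Six1 + His-Eya2 (5X stock: 250/500 nM); Tris pH 8.0, 300 mM NaCl, 0.05% BSA, 0.02% Tween 20; GSH donor/Ni acceptor beads; 1 h 37 °C dark; AlphaScreen readout.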
# CtBP-E1A inh: inhibitors of CtBP/E1A interaction; AlphaScreen GST-E1A/His-CtBP binding, 1536-well; active compounds read low; activity change, % (concentration not given with the values); 340,000 tested, 0.49% active; in the data active = activity change below about -65%; inconclusive = mostly about -30% to -63%
#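 GST-E1A and His-tagged CtBP (125 nM each as 5X stock) were preincubated with pin-transferred compound for 2 h at 37 °C in the dark, then glutathione donor and nickel acceptor beads were added for 1 h before AlphaScreen reading.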
# DT40 TDP1 CPT: DT40-hTDP1 cell growth loss with CPT; chicken DT40 Tdp1-/-;hTDP1 cells + 20 nM CPT, ATP luminescence, 48 h; 420,000 tested, 12% active; Potency, µM (top dose mostly 46.2 µM), inactives show at the top dose activity change, negative = growth inhibition, actives largely listed as inhibitors; note: potency is the fitted concentration of half-maximal effect; nearly all actives have a fitted effect of over 55% in size
#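 Chicken DT40 Tdp1-/- cells stably complemented with human TDP1 were seeded at 400 cells/well in medium containing 20 nM camptothecin, exposed to pin-transferred compounds, and grown at 37 °C for at least 48 hr. Viability was read as ATP luminescence.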
# TDP1 cell noCPT: qHTS for Inhibitors of human tyrosyl-DNA phosphodiesterase 1 (TDP1): qHTS in cells in absence of CPT; AID 686978, 2013; 420,000 tested, 15% active; DT40 Tdp1-/- hTDP1 cells, no CPT, ATP luminescence, 48 h; Potency, µM (doses to about 46.2 µM), for inactives: at the top dose activity change, negative = growth inhibition, actives largely listed as inhibitors; note: potency is the fitted concentration of half-maximal effect; nearly all actives have a fitted effect of over 55% in size
#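 Camptothecin absent (DMSO only). Human TDP1-complemented DT40 knockout cells, 400 cells/well, 37 °C for minimum 48 hr; ATP measured via CellTiter-Glo, 30 min dark incubation, luminescence.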
# TDP1 block: TDP1 (human) enzyme inhibition. recombinant TDP1, AlphaScreen DNA substrate cleavage. Potency, µM (series often up to 130 µM), inactives show at the top dose activity change, negative = inhibition, most hits filed as inhibitors. 350,000 tested, 0.28% active; note: potency is the fitted concentration of half-maximal effect; nearly all actives have a fitted effect of over 40% in size
#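 Compounds were preincubated with Tdp1 (1 nM final) for 15 min at room temperature before substrate (15 nM final) started a 5 min reaction; beads (10 ug/ml final) were then added for 10 min before AlphaScreen detection.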
# Active calls of the source: *; ? = inconclusive; · = no result given; [ ] = remark or other dose. Unless noted, calls come from the whole dose curve; as a rule, active = well fitted curve in the direction sought with a large enough effect; inconclusive = small, poorly fitted or top-dose-only effect, or another doubt; inactive = no such curve, though single readings can be large; an effect the other way counts as inactive or inconclusive. % is set by controls: 0 for no effect and ±100 for the full control effect.
SMILES,IL-1B inflam inh,Six1-Eya2 inh,CtBP-E1A inh,DT40 TDP1 CPT,TDP1 cell noCPT,TDP1 block
O=[N+]([O-])c1ccc(Oc2cccnc2)c([N+](=O)[O-])c1,-112*,-7,0,4.1µM*,5.8µM*,·
Cc1ccccc1CN1C(=O)c2ccccc2Sc2ccc(C(=O)N3CCOCC3)cc21,·,·,·,?,18µM*,5%
CC(OC(=O)c1ccc(Cl)c([N+](=O)[O-])c1)C(=O)N1CCN(Cc2ccccc2)CC1 (stereo not drawn),-96*,-7,·,?,?,5%
COc1ccc(N=C2CCS(=O)(=O)c3sccc32)cc1,-7,4,3,9.2µM*,?,5%
COc1cccc(NC(=O)CN(C)C(=O)c2cc(-c3ccccc3)nc3ccccc23)c1,?,-3,-9,?,?,1%
COc1ccc(CNC(=O)CSc2nnc3c(n2)[nH]c2ccc(C)cc23)cc1,31,-2,-6,2%,6%,·
COC(=O)c1cc(Br)c(=O)n(CCC2=CCCCC2)c1,17,4,6,21µM*,?,-2%
Cc1ccc(C)c(NC(=O)CSc2ncnc3nc[nH]c23)c1,33,0,2,-15%,-9%,5%
COc1ccc(CN2C(=O)C(CC(=O)NCc3cccc4ccccc34)CC(C(=O)N(C(C)C)C(C)C)=C2C)cc1 (stereo not drawn),-70*,9,19,?,?,·
Cc1ccc(CSc2ccc(S(=O)(=O)N3CCCC3)cn2)cc1,-1,22,·,-13%,-24%,-13%
C=CC(C1=CC(=O)C(OC)=CC1=O)c1ccccc1 (stereo not drawn),·,·,·,3.7µM*,2.9µM*,19%[56.1 µM]
Cc1ccc(C)c(NC(=S)N(CCc2ccncc2)C(C)C)c1,27,0,4,8%,-2%,5%
COc1ccc(CCNC(=O)CSc2nc(O)cc(=O)[nH]2)cc1OC,-8,1,1,1%,20%,-7%
Cc1cc(NC(=O)CCC(=O)N(C(C(=O)NC(C)(C)C)c2ccccc2Cl)C(C)(C)C)no1 (stereo not drawn),-1,-10,-15,-18%,-28%,6%[0.0935 µM]
O/C(=C\c1ccc2ccccc2n1)c1ccc(O)cc1O,-1,-15,2,12%,-21%,4%
O=C(NC(=O)c1ccccc1O)c1ccc2c(c1)CCO2,19,3,4,-25%,21µM*,·
CCN(CC)S(=O)(=O)c1ccc2oc(C(=O)NC3CC3)c(C)c2c1,24,7,4,-22%,10µM*,·
Cc1cccc(NC(=O)COc2cccc3c2CCN(C)C3=O)c1,8,0,23,?,?,1%
CCCCc1cc(O)c(CCCC)c(O)c1,?,-6,-1,21µM*,13µM*,2%
Cc1ccc(S(=O)(=O)N[C@@H](CC(C)C)C(=O)N2CCC(C(=O)N[C@@H](Cc3ccccc3)C(=O)O)CC2)cc1,-18,-6,-7,?,?,·
CC(=O)N1CCN(c2ccc(Oc3ccc([N+](=O)[O-])c(C(F)(F)F)c3)cc2)CC1,-83*,-18,-17,12µM*,2.9µM*,12%
Cc1ccc(C(=O)Nc2cccc(NC(=O)c3cccs3)c2)c(C)c1,1,0,·,-67%,16µM*,·
Cc1c(C(=O)Nc2ccc(F)cc2)c2ccccn2c1CCc1ccncc1,-52*,1,-26,?,?,0%
COc1ccc(C2C(=O)N(C3CCCCC3)CC(=O)N2CCc2ccc(OC)c(OC)c2)cc1 (stereo not drawn),·,·,·,-28%,?,5%
O=C(NC12CC3CC(CC(C3)C1)C2)c1cc(F)c(F)cc1Cl,2,1,7,-19%,-20%,·
